M1 PAM parental – counter-screen for M1 PAMs: effect in parental CHO-K1 cells | ATP EC20, Fluo-8 calcium fluorescence; 0% at ATP EC20, 100% at ATP max | activation, % at 3 µM | AID 602247 | 0.02% of 360,000 active;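 active = activation above the run cutoff, the mean activation of all test compounds plus 3 SD, cut at about 40% in these data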;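 also: peak over basal fluorescence ratio in a 140 s read after ATP addition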
CHRM1 antagonist – blocks human M1 muscarinic receptor; inhibition, % at 3 µM; 1.3% of 360,000 active; CHO-K1 hM1, Fluo-8 calcium fluorescence, ACh EC80 antagonist; AID 588852;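 active = percent inhibition above its own plate's cutoff, namely the mean of that plate's compound wells plus 3 SD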;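 also: peak over basal fluorescence ratio during 140 s after agonist addition; 0% = ACh EC80 plus DMSO and 100% = DMSO alone without agonist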
Target sequence (P11229 whole entry, looked up): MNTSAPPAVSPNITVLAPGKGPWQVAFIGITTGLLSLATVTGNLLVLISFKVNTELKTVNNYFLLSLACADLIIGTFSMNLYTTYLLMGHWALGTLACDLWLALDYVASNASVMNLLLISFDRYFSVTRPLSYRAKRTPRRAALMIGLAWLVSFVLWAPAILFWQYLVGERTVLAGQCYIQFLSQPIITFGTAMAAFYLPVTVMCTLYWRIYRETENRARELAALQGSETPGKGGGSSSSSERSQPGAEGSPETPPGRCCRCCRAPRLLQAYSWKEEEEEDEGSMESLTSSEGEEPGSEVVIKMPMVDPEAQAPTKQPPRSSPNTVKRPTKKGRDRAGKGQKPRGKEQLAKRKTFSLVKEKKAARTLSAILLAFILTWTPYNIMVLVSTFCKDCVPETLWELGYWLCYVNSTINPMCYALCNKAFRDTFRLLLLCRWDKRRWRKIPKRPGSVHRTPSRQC
M1 ag – activates human CHRM1 receptor. P11229. CHO-K1 hM1, Fluo-8 calcium fluorescence, agonist mode; 0% DMSO, 100% acetylcholine EC100. activation, % at 3 µM. 0.33% of 360,000 active;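 active = activation above the run's mean compound activation plus 3 SD, cut at about 16% in these data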;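 also: peak over basal fluorescence ratio within a 140 s kinetic read after compound addition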
CHO-K1 Ca antag – nonselective inhibitor or artifact in parental CHO-K1 cells; ATP-induced calcium, Fluo-8 fluorescence; inhibition, % at 3 µM; 0.6% of 360,000 active; AID 602250;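 active = inhibition above a per-plate cutoff, the plate's mean sample inhibition plus 3 SD, cut at about 24% in these data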;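 also: 0% = DMSO plus EC80 ATP and 100% = DMSO alone without ATP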
M1 PAM – potentiates human M1 receptor response to acetylcholine | P11229 | CHO-K1 hM1, Fluo-8 calcium fluorescence, ACh EC20; 0% = ACh EC20, 100% = maximal ACh | activation, % at 3 µM | 0.088% of 360,000 active; in the data active = activation above about 19%, passing the limit was not always enough
M1 ag parental – M1 agonist counterscreen hit in parental CHO-K1 cells; Fluo-8 calcium fluorescence; scaled to maximal ATP response, vehicle zero; activation, % at 3 µM; 0.48% of 360,000 active; AID 602248; in the data active = activation above about 15%;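 also: untransfected CHO-K1 host cells lacking M1 receptor as counterscreen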
The depositor's hits bear a star. Sampled rows, rich in hits. Any-hit rate of the full collection: about 2.3%.

SMILES	M1 PAM parental	CHRM1 antagonist	M1 ag	CHO-K1 Ca antag	M1 PAM	M1 ag parental
Cc1ccc(NS(=O)(=O)c2cc(Br)cnc2N)cc1C	-12	100*	-6	-2	-24	1
Cn1c(=O)oc2cc(S(=O)(=O)N3CCCC(C(=O)NCc4ccc5c(c4)OCO5)C3)ccc21 (centres undefined)	16	-13	-3	-10	9	0
Cc1ccc(-c2csc(NC(=O)C3=NN(c4ccccc4)C(=O)CC3)n2)cc1	15	10	-6	1	-2	6
COC(C(=O)Nc1ccc(F)cc1)c1ccccc1 (centres undefined)	-2	-6	1	15	7	0
Cc1cccc2cc(COC(=O)c3ccccn3)c(=O)[nH]c12	-6	1	-4	8	3	1
O=C(NNC(=O)C1CC(=O)N(c2ccc3c(c2)OCCO3)C1)c1ccc(F)cc1 (centres undefined)	-36	-4	4	27*	11	0
CC(=O)C(Sc1nn(C)c(=S)s1)C(=O)Nc1ccccc1 (centres undefined)	11	-1	-4	-5	6	0
CC(=O)N1CCN(CC(=O)Nc2cccc(S(=O)(=O)N3CCCCCC3)c2)CC1	-14	0	-2	27*	9	0
O=C(C[n+]1cc(-c2ccc(Cl)c(Cl)c2)n2c1CCC2)N1c2ccccc2Sc2ccccc21	26	100*	-8	-4	-27	0
CC1CCN(C(C)C(=O)Nc2cc(S(=O)(=O)N3CCCCC3)ccc2Cl)CC1 (centres undefined)	11	-8	-3	-12	2	0
C/C(N)=C(/C#N)C(=O)CSc1nc(-c2ccccc2)c(-c2ccccc2)o1	17	2	-5	0	-3	5
CCOC(=O)Cc1csc(NC(=O)c2ccc(NC(C)=O)cc2)n1	10	-4	-1	-15	6	1
O=C(CSc1nnc(NC(=O)c2c(F)cccc2F)s1)NCc1ccc(F)cc1	14	-9	-1	-4	11	0
Cc1c(Cl)c([N+](=O)[O-])nn1CCCC(=O)Nc1c(C)n(C)n(-c2ccccc2)c1=O	18	67*	-8	-9	-25	1
CCc1ccccc1OCC(=O)Nc1cc(S(=O)(=O)N(CC)CC)ccc1N1CCOCC1	-7	7	-6	-13	-10	0
CC(C)(C)Nc1c([N+](=O)[O-])c(=O)sc2ccccc12	18	-9	-3	-1	12	0
COc1ccc(OC)c(CC(=O)Nc2ccc3c(c2)c(=O)n(C)n3Cc2cccc(C(F)(F)F)c2)c1	32	-12	-4	-29	-6	2
Oc1ccc(Cl)cc1C=Nc1ccc2c3c(cccc13)CC2	2	17	22*	32*	-1	44*
O=[N+]([O-])/C=C/c1cn(Cc2ccc(F)cc2)c2ccccc12	5	33*	-3	8	15	1
O=C(CSc1nnc(CNC(=O)c2cccs2)o1)NC1CCCCC1	-7	0	-2	25*	-4	0
CCc1nc(SCC(=O)Nc2nnc(CC)s2)c2c(C)c(C)sc2n1	-11	-23	0	13	8	1
Cc1cc(C)nc(/N=C(\N)Nc2ccc(OCc3ccccc3)cc2)n1	-12	89*	70*	89*	-41	91*
COc1ccc(C(=O)Nc2c3c(nn2-c2ccc(Cl)cc2)CS(=O)(=O)C3)cc1	-2	-14	2	-13	7	1
CCOC(=O)c1c(C)n(C)c2cc(Br)c(C)cc12	0	-5	2	-11	5	0
O=C(Nc1ccccc1N1CCN(C(=O)c2ccccc2)CC1)c1cc(Br)ccc1Cl	-8	14	-1	26*	0	0
SMILES	M1 PAM parental	CHRM1 antagonist	M1 ag	CHO-K1 Ca antag	M1 PAM	M1 ag parental
CCOC(=O)C1=C[C@@H](CC)N(S(=O)(=O)c2ccc([N+](=O)[O-])cc2)[C@H]1c1ccccc1	16	17	-6	6	-15	5
O=C1CSC(c2ccccc2)N1CC(O)c1ccc([N+](=O)[O-])cc1 (centres undefined)	20	-1	-5	-9	4	4
CCn1c(CNc2ccc(F)cc2)nnc1SCCN1CCCCC1	6	14	-3	0	-7	0
CC1(C)CC(=O)C2=C(C1)OC(N)=C(C#N)C2c1cc2c(cc1[N+](=O)[O-])OCO2 (centres undefined)	-11	38*	-10	15	-25	3
CC1(C(=O)NS(=O)(=O)c2ccc(F)cc2F)CCN1C(=O)Cc1ccc(Cl)cc1Cl (centres undefined)	-9	0	-3	27*	-1	0
CN(C)c1ccc(-c2cc(NC=O)c3ncc(-c4ccc(F)c(Cl)c4)n3c2)cc1	11	17	11	5	-14	20*
CC(=O)Nc1ccc(NC(=O)Cn2cnc3c(nnn3Cc3ccc(F)cc3)c2=O)cc1	15	-2	16*	-4	1	1
CCOC(=O)C1CCCN(C(=O)Cn2nc(C)n3c(cc4c(OC)cccc43)c2=O)C1 (centres undefined)	10	4	21*	-9	-3	0
O=C(/C=C/c1cccc(Cl)c1)NCc1ccccc1	6	41*	-6	-10	-10	-1
CC(=O)c1ccc2c3c(cccc13)C(=O)N(c1c(C)nn(C)c1C)C2=O	12	-13	2	-3	2	2
CNc1nc(NC#N)nc(SC)n1	10	2	-3	-7	1	0
Cc1cccc(N2CC(O)(c3cccs3)[N+]3=C2CCCC3)c1C (centres undefined)	-1	37*	-5	8	-17	6
O=c1c2c(-c3ccccc3)csc2nc2c3ccccc3c(NCCN3CCOCC3)nn12	16	92*	-7	-12	-26	2
NS(=O)(=O)c1ccc(CCNC(=O)C(=O)NCC2OCCN2C(=O)c2ccc3c(c2)OCO3)cc1 (centres undefined)	-14	-3	-1	29*	14	0
COc1cc2c(cc1OC)CN(CCC(C)c1ccc(Cl)cc1)CC2 (centres undefined)	10	43*	0	-10	-20	1
COCOc1ccc(/C=C/C(=O)c2c(O)cc(OCOC)cc2OCOC)cc1	19	-10	-4	-8	6	1
CN(c1ccccc1)S(=O)(=O)c1ccc(C(=O)NCC(c2ccco2)N2CCCCC2)cc1 (centres undefined)	14	36*	-6	-18	-19	4
